The whole screen tested about 4,800 compounds, of which about 420 (8.8%) showed an effect of 50% or more. This excerpt belongs to a sample that is enriched for strong results.
Each compound was assayed on Plasmodium falciparum (assay: Confirmatory screen in NF54 nanoGlo assay, in single point, at 2uM, 72h). Conditions: timepoint 72 hour.
Type: functional, Erythrocyte

SMILES	% Inhibition [%]
COc1ccc2c(c1)/C(=C1/SC(C(C)=O)=C(c3ccccc3)S1)C(=S)C(C)(C)N2C(=O)Nc1ccc(Cl)c(Cl)c1	-7
Fc1ccc(C2=C[C@@H](c3ccc(Cl)cc3)N3N=C(c4ccc(Cl)cc4)NC3=N2)cc1	99
COc1ccc(Nc2nc(C(=O)Nc3ncc(C)s3)cs2)cc1OC	17
O=S(=O)(Cc1ccno1)NCCc1ccccc1OC(F)F	2
COc1ccc(CNC(=O)Cn2c(=O)n(Cc3cccc(OC)c3)c(=O)c3sccc32)cc1	1
Cc1cccc(Oc2nc3ccccc3n3c(=O)n(CC(=O)NCc4ccc(Cl)cc4)nc23)c1C	-10
COC(=O)CN(c1ccccc1)S(=O)(=O)c1ccc2nncn2c1	-1
CC(C)CC(=O)N=c1nc(S)ss1	-4
COc1cc(C(=O)Nc2[nH]c(=O)ncc2F)ccc1Cl	81
COc1cccc(CNC(C)(C)C)c1OCC(=O)NC(C)(C)C	-5
COc1ccc(CN2CCC(C(=O)NCCCN3CCOCC3)CC2)c(OC)c1	4
Cc1noc(C)c1CN1CCNC(=O)CC1	-11
CN(C)c1nc(CN2CCC[C@H](c3n[nH]c(-c4ccccc4)n3)C2)ns1	-1
O=C(Nc1nc2ccccc2[nH]1)C1CCN(c2cc3c(nn2)CCC3)CC1	5
COc1cccc(NC(=O)N2CC(O)CC2C2CCCCC2)c1 (centres undefined)	-3
CCC(=O)N(CCN(C)C)Cc1c(-c2ccccc2)noc1N1CCCCC1	10
O=C(N[C@H]1CCCc2occc21)c1ccco1	0
CC(Oc1ccc2c(c1)C(c1ccccc1)N(Cc1ccccc1F)CC2)C(=O)NC1CC1 (centres undefined)	56
Cc1c(C(=O)NC[C@](C)(O)c2ccc(F)cc2F)cnn1C	7
Cc1nc2sc(C(=O)Nc3ccc4ccccc4c3)c(N)c2c(C)c1C	2
Cn1cc(CNC(=O)NCC2(Cc3ccccc3)CCC2)cn1	-4
CC(C)OC(=O)N(CCOC(=O)Nc1cccc(Cl)c1)CCOC(=O)Nc1cccc(Cl)c1	-15
CN1CCN(C(=O)CNC(=O)c2cccc(Cl)c2)CC1	-2
CCC(C)(CC)[C@@](O)(C#CC[N+]1(Cc2ccccc2)CCCCC1)c1ccccc1	7
COc1ccc(CNC(=O)N2C[C@H](C)OC3(CCCCC3)C2)cc1OC(F)F	-8
CCC(=O)N(Cc1ccc(-c2ccc(Cl)cc2)o1)[C@H]1CCS(=O)(=O)C1	38
COc1cccc(CNCCCn2ccnc2)c1OCc1ccc(F)cc1	6
CS(=O)(=O)n1c(CCCc2ccccc2)nc2ccccc21	1
N#Cc1ccc(N[C@H]2CCCN(Cc3ccc(F)cc3F)C2=O)cn1	-10

— ChEMBL document CHEMBL4888484, “Replenishing the malaria drug discovery pipeline: Screening and hit evaluation of the MMV Hit Generation Library 1 (HGL1) against asexual blood stage Plasmodium falciparum ,using a nano luciferase reporter read-out” (2022)
